In PubChem BioAssay (EPA / NIEHS):
Records with an inconclusive call do not appear. The source made the active and inactive calls. How the source made its calls: active means hit-call score of the fitted dose curve at least 0.9, where 1 is the maximum; inconclusive means response in the unintended direction; inactive means score below 0.9.

These compounds were tested on sulfotransferase (SULT2A), SULT2A1 (gene 6822) (assay: CLD_SULT2A_6hr: CellzDirect (CLD) Gene Expression Assay for sulfotransferase (SULT2A) at 6 hours (AID 2283669);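 further: hits raise transcript level above the DMSO vehicle baseline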).
Experimental: CLD_6hr is a cell-based, multiplexed-readout assay that uses hepatocyte, a human liver primary cell, with measurements taken at 6 hours after chemical dosing in a 96-well plate.CLD_SULT2A_6hr is one of 16 assay component(s) measured or calculated from the CLD_6hr assay. It is designed to make measurements of mRNA induction, a form of inducible reporter, as detected with chemiluminescence signals by Quantitative Nuclease Protection Assay (qNPA) technology.Data from the assay component CLD_SULT2A_6hr was analyzed at the endpoint, CLD_SULT2A_6hr, in the positive analysis fitting direction relative to DMSO as the negative control and baseline of activity. Using a type of inducible reporter, gain-of-signal activity can be used to understand changes in the reporter gene as they relate to the gene SULT2A1. Furthermore, this assay endpoint can be referred to as a primary readout. To generalize the intended target to other relatable targets, this assay endpoint is annotated to the transferase intended target family, where subfamily is sulfotransferase.
Human hepatocyte cultures were treated daily for two consecutive days with fresh dosing solutions containing appropriate concentrations of the 320 ToxCast chemicals (chemical identities were blinded to CellzDirect and other ToxCast collaborators), vehicle control (0.2% DMSO), and positive control inducers as summarized in Table 1. Due to the large number of treatment groups and chemicals examined, the ToxCast chemicals were divided into two groups (spanning two independent cultures of hepatocytes from separate donor preparations (Hu778: ToxCast plates 1 and 2; Hu776: ToxCast plates 3 and 4). Each preparation of human hepatocyte cultures was treated with respective vehicle control, medium only control, set of six positive controls/reference chemicals for the five hepatic receptor pathways, and a subset of eight of the ToxCast chemicals (indoxacarb, pyrithiobac-sodium, norflurazon, cyhalofop-butyl, methomyl, thiram, acetochlor, and propiconazole). These replicate data, coupled with internal replicates designed within the blinded ToxCast chemical library, provided additional data to evaluate interindividual differences between hepatocyte preparations and their potential impact on chemical profiles.Cell morphology and integrity were evaluated using phase-contrast microscopy as an indicator of hepatocyte cell health (Tyson & Green, 1987). Cultures for each treatment group (i.e., media, vehicle [0.2% DMSO], positive control inducers [multiple concentrations], and the ToxCast chemicals [multiple concentrations]) were observed and cell morphology was assessed relative to vehicle control cultures at each harvest time point (0, 6, 24, or 48 h). […] Images were evaluated at the conclusion of the study to assess changes in cell integrity and account for the effects of chemical exposure on uncharacteristic changes in concentration-dependent gene expression profiles. The results from these determinations of apparent cytotoxicity were annotated (yes/no) alongside the corresponding qNPA data for reference.At the conclusion of each treatment period, hepatocyte cultures (96-well) were washed with 1 volume of HBSS, lysed by addition of 25 ul ArrayPlate lysis buffer (HTG, Tucson, AZ), and 70 ul/well of Denaturation Oil, denatured by incubation at 95C for 10 min, and frozen at approximately -70C until analysis by nuclease protection assay (qNPA) (Roberts et al., 2007). For qNPA analysis, cell lysates were thawed at 50C for approximately 30 min, qNPA probes were added, and samples were incubated at 95C for 10 min to begin the detection process by denaturing the target RNA, dissociating the duplexes and secondary structure hybridization. At the conclusion of the hybridization period, S1 nuclease reagent was added to each sample to digest all nonprotected nucleotides at 50C for 60-90 min. […]

| SMILES | outcome | AC50 |
| --- | --- | --- |
| N#Cc1nn(-c2c(Cl)cc(C(F)(F)F)cc2Cl)c(N)c1S(=O)C(F)(F)F (stereo not given) | inactive |  |
| COc1cnc(OC)n2nc(NS(=O)(=O)c3c(OCC(F)F)cccc3C(F)(F)F)nc12 | inactive |  |
| N#Cc1cc(Br)c(O)c(Br)c1 | inactive |  |
| COC(=O)C=C(C)OP(=O)(OC)OC | inactive |  |
| CC1=C(C(=O)Nc2ccccc2)SCCO1 | inactive |  |
| CCOC(=O)CC(SP(=S)(OC)OC)C(=O)OCC (stereo not given) | inactive |  |
| O=C(O)COc1nc(Cl)c(Cl)cc1Cl | inactive |  |
| COP(=S)(OC)Oc1nc(Cl)c(Cl)cc1Cl | inactive |  |
| CCNc1nc(Cl)nc(NC(C)C)n1 | inactive |  |
| CCCCC(CC)COC(=O)c1ccccc1C(=O)OCC(CC)CCCC (stereo not given) | inactive |  |
| Cc1cc(Cl)ccc1OCC(=O)O | inactive |  |
| COC(=O)C(C)Oc1ccc(Oc2ccc(Cl)cc2Cl)cc1 (stereo not given) | inactive |  |
| Cc1c(F)c(F)c(COC(=O)C2C(/C=C(\Cl)C(F)(F)F)C2(C)C)c(F)c1F (stereo not given) | inactive |  |
| COP(N)(=O)SC (stereo not given) | inactive |  |
| CCCN(CCC)c1c([N+](=O)[O-])cc(S(N)(=O)=O)cc1[N+](=O)[O-] | inactive |  |
| C=CCC1=C(C)C(OC(=O)C2C(C=C(C)C)C2(C)C)CC1=O (stereo not given) | inactive |  |
| COc1ccc(C(c2ccc(OC)cc2)C(Cl)(Cl)Cl)cc1 | inactive |  |
| CCOP(=S)(OCC)SCn1c(=O)oc2cc(Cl)ccc21 | inactive |  |
| CC(C)(C)c1ccc(CSc2cnn(C(C)(C)C)c(=O)c2Cl)cc1 | inactive |  |
| COc1nc(NC(C)C)nc(NC(C)C)n1 | inactive |  |

| SMILES | outcome | AC50 |
| --- | --- | --- |
| CC(C)Oc1cc(-n2nc(C(C)(C)C)oc2=O)c(Cl)cc1Cl | inactive |  |
| CCCCNC(=O)OCC#CI | inactive |  |
| OC(c1ccc(Cl)cc1)(c1cncnc1)c1ccccc1Cl (stereo not given) | inactive |  |
| CC(C)C1(C)N=C(c2nc3ccccc3cc2C(=O)O)NC1=O (stereo not given) | inactive |  |
| CNC(=S)S |  | 7.49 µM (active) |
| COC(=O)N(OC)c1ccccc1COc1ccn(-c2ccc(Cl)cc2)n1 | inactive |  |
| CO/C=C(/C(=O)OC)c1ccccc1Oc1cc(Oc2ccccc2C#N)ncn1 | inactive |  |
| CCOc1cc(Oc2ccc(C(F)(F)F)cc2Cl)ccc1[N+](=O)[O-] | inactive |  |
| CON(C)C(=O)Nc1ccc(Cl)c(Cl)c1 | inactive |  |
| CCOC(=O)C(Cl)Cc1cc(-n2nc(C)n(C(F)F)c2=O)c(F)cc1Cl (stereo not given) | inactive |  |
| C=CCC1=C(C)[C@@H](OC(=O)[C@@H]2[C@@H](C=C(C)C)C2(C)C)CC1=O |  | 20 µM (active) |
| CCCC1COC(Cn2cncn2)(c2ccc(Cl)cc2Cl)O1 (stereo not given) | inactive |  |
| CCCCOC(=O)c1ccccc1C(=O)OCCCC | inactive |  |
| N#CC(CCc1ccc(Cl)cc1)(Cn1cncn1)c1ccccc1 (stereo not given) | inactive |  |
| COc1nc(C)nc(NC(=O)NS(=O)(=O)c2ccccc2Cl)n1 | inactive |  |
| Cc1ccc(-c2c(Cl)nc(C#N)n2S(=O)(=O)N(C)C)cc1 |  | 20 µM (active) |
| COc1nc(C)nc(NC(=O)NS(=O)(=O)c2ccccc2CCC(F)(F)F)n1 | inactive |  |
| C#CCOS(=O)OC1CCCCC1Oc1ccc(C(C)(C)C)cc1 (stereo not given) | inactive |  |
| CCc1nn(C)c(C(=O)NCc2ccc(C(C)(C)C)cc2)c1Cl |  | 2.8 µM (active) |
| CC1COC(Cn2cncn2)(c2ccc(Oc3ccc(Cl)cc3)cc2Cl)O1 (stereo not given) |  | 20 µM (active) |
